Data from PubChem BioAssay AID2284359 (EPA ToxCast).
Inconclusive results are not listed. The source made the active and inactive calls. The calls were made as follows: active = hit-call score of the fitted dose curve at least 0.9, where 1 is the maximum; inconclusive = response in the unintended direction; inactive = score below 0.9.

Test: ATG_M_06_EcoTox2: Attagene TRANS-FACTORIAL EcoTox-2 HepG2 Assay for M06 Transcription Factor (Internal Marker)
Description: ATG_EcoTox2 is a cell-based, multiplexed assay created by modifying the existing Attagene TRANS-FACTORIAL system to include a panel of nuclear receptors from some or all the following species: human (Homo sapiens), african clawed frog (Xenopus laevis), rainbow trout (Oncorhynchus mykiss), japanese medaka (Oryzias latipes), and zebrafish (Danio rerio). The ECOTOX2-FACTORIAL format uses HepG2, a human liver cell line, with measurements taken at 24 hours after chemical dosing in a 24-well plate. ATG_M_06_EcoTox2 is one of 29 assay components calculated in the ATG_EcoTox2 assay. It is designed to make measurements of mRNA induction, a form of inducible reporter, as detected with fluorescence intensity signals by Reverse transcription polymerase chain reaction (RT-PCR) and Capillary electrophoresis technology.The assay endpoint ATG_M_06_EcoTox2 was analyzed in the positive analysis fitting direction relative to DMSO as the negative control and baseline of activity. Using a type of inducible reporter, measures of mRNA for gain-of-signal activity can be used to understand the background control at the transcription factor-level as they relate to the gene. Furthermore, this assay endpoint can be referred to as a secondary readout, because this assay has produced multiple assay endpoints where this one serves a background control function. To generalize the intended target to other relatable targets, this assay endpoint is annotated to the background measurement intended target family, where the subfamily is internal marker.
Human liver HepG2 cells are transiently transfected with multiple reporter transcription units (MRTUs) in 6-well plates using FuGene 6 reagent (Roche; 3 ml FuGene/1 mg DNA). The MRTU constructs are regulated by a cis-regulating element (promoter). Each RTU expresses a GAL4-UAS that regulates the transcription of a nearby target reporter gene sequence. A major difference between the CIS and TRANS system is that in CIS activities of endogenous TFs are measured, whereas the TRANS assay evaluates changes in activities of exogenous, chimeric NR-Gal4 proteins. […] At the end of 24 hour incubation, total RNA was isolated using TriZol reagent (Invitrogen). The isolated RNA is then reverse-transcribed using oligo(dT) primer and Mo-MLV reverse transcriptase (Invitrogen) with DNAse I (Ambion) treatment for 30 min. The one-tenth of the produced cDNA was amplified by PCR using Taq DNA polymerase (Invitrogen) and two reporter sequence-specific primers. The PCR products were fluorescently labeled by primer extension with 6-arboxyfluorescein (6-FAM) 5'-labeled reporter sequence-specific primer (2 min at 95 C, 20 s at 68 C and 10 min at 72 C) and these products were digested with 5U of HpaI (New England Biolabs) for 2h at 37 C. The fragments were purified using Qiaquick PCR columns (Qiagen), analyzed on an ABI 3130xL genetic analyzer (Applied Biosystems) with peak positions identified by using a set of X-rhodamine (ROX)-labeled MapMarker1000 molecular weight standards (BioVentures). The raw capillary electrophoresis data was processed using Attagraph software (Attagene).

Compound | outcome
Cc1nc(-c2ccc(C(F)(F)F)cc2)sc1C(=O)NCc1ccc(OC(C)(C)C(=O)O)cc1 | inactive
CC(C)(Oc1ccc(C2CC2(Cl)Cl)cc1)C(=O)O (stereo unspecified) | inactive
CN(CCOc1ccc(CC2SC(=O)NC2=O)cc1)c1ccccn1 (stereo unspecified) | inactive
CC(C)(Oc1ccc(CCNC(=O)c2ccc(Cl)cc2)cc1)C(=O)O | inactive
C[C@]12C=CC(=O)C=C1CC[C@@H]1[C@@H]2C(=O)C[C@@]2(C)[C@H]1CC[C@]2(O)C(=O)CO | inactive
CC(c1cc2ccccc2s1)N(O)C(N)=O (stereo unspecified) | inactive
Cc1cccc(Nc2cc(Cl)nc(SCC(=O)O)n2)c1C | inactive
Cc1c(C)c2c(c(C)c1O)CCC(C)(COc1ccc(CC3SC(=O)NC3=O)cc1)O2 (stereo unspecified) | inactive
CC(C)OC(=O)C(C)(C)Oc1ccc(C(=O)c2ccc(Cl)cc2)cc1 | inactive
CC(C)(Oc1ccc(Cl)cc1)C(=O)O | inactive
C=C(c1ccc(C(=O)O)cc1)c1cc2c(cc1C)C(C)(C)CCC2(C)C | inactive
